This excerpt belongs to a sample that is enriched for hits.
APEX1 inh – APE1 (human) endonuclease inhibition; recombinant APE1, TAMRA/BHQ-2 abasic DNA cleavage fluorescence; 350,000 tested, 0.35% active; Potency, µM (highest dose often 65.8 µM), without a hit: at the top dose activity change, negative = inhibition, usual class: inhibitors;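 also: plate controls were vehicle for no effect and reference inhibitor for full effect; nearly all actives have a fitted effect of over 55% in size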
Target sequence (P27695 whole entry, looked up): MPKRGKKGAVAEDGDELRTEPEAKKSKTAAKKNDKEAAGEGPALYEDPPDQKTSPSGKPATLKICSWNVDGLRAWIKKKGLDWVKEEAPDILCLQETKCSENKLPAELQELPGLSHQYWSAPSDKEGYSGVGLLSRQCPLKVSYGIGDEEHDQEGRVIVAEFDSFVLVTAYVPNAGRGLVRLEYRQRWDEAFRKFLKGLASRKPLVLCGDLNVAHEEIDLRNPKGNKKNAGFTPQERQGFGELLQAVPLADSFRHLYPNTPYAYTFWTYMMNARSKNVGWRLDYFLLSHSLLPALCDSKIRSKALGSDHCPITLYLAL
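Activity was derived from the fluorescence gain between first and third kinetic reads (60 s intervals, ex 525/em 598 nm) after 50 nM THF-abasic TAMRA/BHQ-2 duplex was added to 0.75 nM APE1 preincubated 15 min with compound.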
TDP1 block – inhibitors of human tyrosyl-DNA phosphodiesterase TDP1. AID 485290. Q9NUW8. recombinant TDP1, AlphaScreen DNA substrate cleavage. Potency, µM (highest dose often 130 µM), without a hit: at the highest dose activity change, negative = inhibition, usual class: inhibitors. 350,000 tested, 0.28% active; also: nearly all actives have a fitted effect of over 40% in size
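Recombinant E. coli-expressed Tdp1 (1 nM) preincubated with compound 15 min at RT, then 5'-biotin/3'-phosphotyrosine-FITC DNA substrate (15 nM) added for 5 min. AlphaScreen beads (10 ug/ml) added, 10 min RT; tyrosine-FITC cleavage read as signal loss.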
RECQ1 helicase – blocks DNA unwinding by human RECQ1 | P46063 | RECQ1 DNA unwinding, red fluorescence kinetic read | Potency, µM (top dose mostly 57.3 µM), inactives show at the top dose activity, negative = inhibition, usual class: inhibitors | 240,000 tested, 0.54% active;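 also: plate controls were vehicle for no effect and no enzyme for full effect; nearly all actives have a fitted effect of over 30% in size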
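50 nM RECQ1T1 preincubated 15 min with compound in Tris pH 8.0 buffer with MgCl2, DTT, Tween-20 and 2.5 ug/ml poly(dI-dC); started with 200 nM TAMRA/BHQ-2 forked duplex and 2 mM ATP. Unwinding read as fluorescence (525/598 nm), two reads 2 h apart.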
L3MBTL1 block – inhibitors of human L3MBTL1; Potency, µM (highest dose often 57.1 µM), inactives show at the top dose activity, negative = inhibition, actives largely listed as inhibitors; Q9Y468; AlphaScreen L3MBTL1–H3K9me1 peptide binding; 230,000 tested, 0.66% active; also: nearly all actives have a fitted effect of over 60% in size
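L3MBTL1 50 nM + b-AHA-H3(1-15)K9me1 75 nM, 30 min RT; compound added, 30 min RT; streptavidin donor/Ni-chelate acceptor beads 10 ug/mL each final, 30 min RT dark; AlphaScreen read.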
BLM helicase inh – blocks DNA unwinding by human BLM helicase; P54132; recombinant BLM DNA unwinding, fluorescence dequenching; Potency, µM (top dose mostly 56.1 µM), for the others: at the highest dose activity change, negative = inhibition, actives largely listed as inhibitors; 350,000 tested, 0.2% active;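 also: plate controls were vehicle for no effect and no enzyme for full effect; nearly all actives have a fitted effect of over 35% in size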
KDM4E inh – blocks human JMJD2E demethylase activity. 230,000 tested, 1.6% active. Potency, µM (highest dose often 57.1 µM), for the others: at the top dose activity change, negative = inhibition, most hits filed as inhibitors. JMJD2E catalytic domain, FDH-coupled NADH fluorescence (FDH is formaldehyde dehydrogenase);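 also: 0% = wells with enzyme and -100% = buffer wells without enzyme; nearly all actives have a fitted effect of over 50% in size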
Target sequence (B2RXH2 1-337 limits assumed): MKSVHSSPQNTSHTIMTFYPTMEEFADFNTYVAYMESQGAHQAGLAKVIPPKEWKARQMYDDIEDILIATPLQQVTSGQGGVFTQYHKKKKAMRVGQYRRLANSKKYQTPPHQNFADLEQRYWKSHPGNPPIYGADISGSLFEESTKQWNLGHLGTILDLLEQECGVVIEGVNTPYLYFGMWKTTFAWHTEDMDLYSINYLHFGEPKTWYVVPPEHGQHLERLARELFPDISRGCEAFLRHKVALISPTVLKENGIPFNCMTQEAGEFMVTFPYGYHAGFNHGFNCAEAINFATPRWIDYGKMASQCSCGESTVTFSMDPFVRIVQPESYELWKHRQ
* marks the source's active call; other numbers are inactive results; i = inactive; ? = inconclusive; nt = not tested or not shown; [ ] = another dose, or the depositor's remark. Unless noted, calls follow the shape of the dose curve; as a rule, active = well fitted curve in the direction sought with a large enough effect; inconclusive = small, poorly fitted or top-dose-only effect, or another doubt; inactive = no such curve, though single readings can be large; an effect the other way counts as inactive or inconclusive. Unless noted, % is scaled to controls: 0 for no effect and ±100 for the full control effect; potency is read from the fitted curve at half-maximal effect.

SMILES | APEX1 inh | TDP1 block | RECQ1 helicase | L3MBTL1 block | BLM helicase inh | KDM4E inh
Cc1c(Cl)cccc1NS(=O)(=O)c1cc2c(cc1F)NC(=O)CC2 | nt | 0% | nt | nt | nt | nt
O=C(Nc1ccc(S(=O)(=O)NCc2ccco2)cc1)c1ccc(F)cc1 | -26% | 56µM* | nt | nt | -4% | nt
Cc1nc2ccccc2c(=O)n1/N=C/c1ccc(O)cc1O | 12% | 4% | i | -2% | -1% | ?
CCNc1nnc(SCC(=O)N2c3ccccc3NC(=O)CC2C)s1 (stereo not given) | 1% | 0% | nt | -1% | nt | nt
Cc1nnc(N/N=C/c2ccc(-c3ccc(Br)cc3)o2)n1N | -12% | 8% | -3% | -23% | -6% | 5.6µM*
COc1ccccc1CNc1ccnc(-c2cccc(NS(C)(=O)=O)c2)n1 | -6% | nt | -17% | nt | -3% | nt
NS(=O)(=O)c1ccc(N=Nc2c(=O)[nH]n3c(=O)c4c([nH]c23)CCCC4)cc1 | 7% | 9% | -16% | -1% | -4% | 28µM*
CCOC(=O)c1nc(NCc2ccc(Cl)cc2)c2c(C)noc2n1 | nt | 5% | nt | nt | 1% | nt
CC(=O)OCCn1c2nc(=O)[nH]c(=O)c-2nc2cc(C)c(C)cc21 | 5% | 3.5µM* | -5% | -10% | -3% | 2.8µM*
O=C(CSc1ccc2nnc(-c3ccccn3)n2n1)N1CCN(c2ccccc2)CC1 | 15% | 4% | 40µM* | ? | -7% | 4%
NC(=O)c1c(NC(=O)CSc2nnc(-c3ccco3)n2-c2ccccc2)sc2c1CCC2 | ? | -13% | -7% | 10µM* | -23% | ?
c1cc2c3c(cccc3c1)NC1(CCCCCC1)N2 | 0% | -6% | 20% | -4% | -11% | 3.5µM*
O=c1cc(-c2ccc(O)cc2)oc2cc(O)c([C@@H]3O[C@H](CO)[C@@H](O)[C@H](O)[C@H]3O)c(O)c12 | 10% | 8% | -5% | 0% | -5% | nt
CC(C)c1cccc(-c2ccc3c(c2)S(=O)(=O)c2cccc(C(=O)NCc4ccco4)c2C3=O)c1 | -38% | 45µM* | nt | -26% | nt | nt
CC1(C)C=C2C(=NN(c3ccccc3)C(N)=C2C#N)CO1 | 5% | nt | nt | -7% | 18µM* | nt
CCN1CCN(C(=O)Nc2ccccc2OC)CC1 | -6% | -12% | 2% | 40µM* | 4% | 3%
C=CCc1cccc2cc(C(=O)Nc3ccc(CC(=O)O)cc3)c(=O)oc12 | ? | 50µM* | -4% | -10% | -16% | -2%
CCOC(=O)N1CCc2c(sc(N)c2C#N)C1 | ? | 4% | -1% | -7% | 0% | ?
Cc1cccc(NC(=S)N/N=C/c2cccc(O)c2)c1C | -3% | nt | -4% | -6% | -3% | 7%
CN1CCN(C2(CNC(=O)c3ccc([N+](=O)[O-])cc3)CCCCC2)CC1 | nt | -4% | nt | nt | -2% | nt
Cc1cccnc1NC(=O)CCc1nnc2ccc(NCc3ccco3)nn12 | -21% | nt | nt | nt | -11% | nt
O=C(Nc1nc(-c2ccccn2)cs1)c1cc2ccccc2o1 | -7% | 10% | -8% | 20µM* | -3% | ?
Cc1cc(C)nc(NS(=O)(=O)c2ccc(N/C=C/C(=O)c3ccc(Cl)cc3)cc2)n1 | 6% | 0% | -8% | 5% | -2% | 22µM*
Oc1c(C(Nc2nccs2)c2ccc(C(F)(F)F)cc2)ccc2cccnc12 (stereo not given) | 9% | 3% | -14% | nt | -16% | 3.5µM*
CCS(=O)(=O)C1=NN2C(=N)/C(=C\c3ccc(SCc4ccco4)o3)C(=O)N=C2S1 | ? | -6% | ? | 32µM* | -11% | ?
SMILES | APEX1 inh | TDP1 block | RECQ1 helicase | L3MBTL1 block | BLM helicase inh | KDM4E inh
COc1ccc2c(c1)c(C(=O)N/N=C/c1ccc(Br)cc1)c(C)n2C | -5% | nt | -2% | 7% | 0% | -4%
CCC(C)NC(=O)CSc1nc2n[nH]c(C)c2c(=N)n1-c1cc(Cl)ccc1C (stereo not given) | nt | 0% | nt | nt | 1% | nt
CN(C)/C=C1\SC(=S)N(c2ccc(Br)cc2)C1=O | 28µM* | 4% | 32µM* | nt | 4% | 3%
C=CCn1c(SCC(=O)NC(=O)NCc2ccco2)nc2sc(CC)cc2c1=O | 32µM* | ? | -26% | ? | -21% | -5%
CC(=O)n1cc([C@@H]2C=C(C(=O)NCc3ccccc3)O[C@H](OCCCCO)C2)c2ccccc21 | -1% | 5% | 8% | 0% | -8% | 16µM*
COc1cc(NS(=O)(=O)c2ccc(NC(=O)C(C)Oc3ccc(Cl)cc3Cl)cc2)nc(OC)n1 (stereo not given) | nt | nt | nt | nt | -4% | nt
Cc1ccc(NC(=O)CSc2nc(-c3ccco3)cc(C(F)(F)F)n2)cc1 | nt | -1% | nt | nt | -2% | nt
CCCN(S(=O)(=O)c1ccccc1F)S(=O)(=O)c1ccccc1Br | 54% | 89µM* | nt | nt | -8% | nt
Cc1c(Cl)cccc1NC(=O)c1ccc2c(c1)nnn2C1CCCC1 | nt | 0% | nt | nt | -5% | nt
CCC(=O)O[C@@H]1[C@H](C)O[C@H](O[C@H]2[C@@H](N(C)C)[C@H](O)[C@@H](O[C@@H]3[C@@H](CC=O)C[C@@H](C)[C@@H](O)/C=C\C=C/C[C@@H](C)OC(=O)C[C@@H](OC(=O)CC)[C@H]3OC)O[C@H]2C)C[C@]1(C)O | nt | 5%[56.1 µM] | -8%[25.9 µM] | nt | 7%[21.4 µM] | 6%[25.5 µM]
CCCN1C(=O)/C(=C/C=C2\N(CC)c3ccccc3C2(C)C)SC1=S | -3% | 8% | i | -16% | -5% | 9%
Cc1c(NC(=O)COc2ncnc3ccccc23)c(=O)n(-c2ccccc2)n1C | -4% | -2% | -8% | 0% | 0% | -4%
CC1=C(C(=O)O)N2C(=O)C(NC(=O)C(N)C3=CCC=CC3)C2SC1 (stereo not given) | -2% | -4%[56.1 µM] | 12% | nt | -1% | ?
O=C(CSc1ncnc2sc3c(c12)CCCC3)c1ccccc1 | 0% | ? | -1% | -23% | -1% | -14%
Cc1cccc(Nc2ccc3nonc3c2[N+](=O)[O-])c1C | 20% | nt | nt | nt | -5% | nt
O=C(CCN1CCN(c2ccccc2)CC1)N/N=C/c1ccc(O)c(O)c1O | 2% | 0% | i | 5.6µM* | 11µM* | -6%
CCS(=O)(=O)N1Cc2ccccc2CC1C(=O)Nc1nc2c(C)cccc2s1 (stereo not given) | 8% | 7% | i | -12% | -10% | 25µM*
Cc1c(/C=N\NC(=O)C2COc3ccc(C(C)(C)C)cc3O2)c2ccccc2n1C (stereo not given) | -1% | 5% | 28µM* | -7% | -12% | -7%
COc1cc(/C=C2\SC(=S)N(C(C(=O)O)c3ccccc3)C2=O)ccc1O (stereo not given) | -11% | 4% | 22µM* | 0% | -8% | -5%
COc1cc2[nH]c3c(Cl)ncnc3c2cc1OC | 1% | 0% | 2% | -13% | -17% | 0%
